# Among all 310,000 compounds or so, about 14,000 (4.5%) showed an effect of 50% or more. Effects have a minus sign here. The sample holds strong results, similar compounds and a random draw of the others, so the mix is not that of the screen.
# Molecular target: human ether-à-go-go-related gene (hERG) potassium channel (human, UniProt Q12809)
# Assay: primary screen, population patch clamp on CHO cells stably expressing hERG; higher = less effect of the substance
# 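Note: peak tail current of the secondary pulse compared with the same well before compound.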
# Sequence of human ether-à-go-go-related gene (hERG) potassium channel (Q12809 whole entry, looked up): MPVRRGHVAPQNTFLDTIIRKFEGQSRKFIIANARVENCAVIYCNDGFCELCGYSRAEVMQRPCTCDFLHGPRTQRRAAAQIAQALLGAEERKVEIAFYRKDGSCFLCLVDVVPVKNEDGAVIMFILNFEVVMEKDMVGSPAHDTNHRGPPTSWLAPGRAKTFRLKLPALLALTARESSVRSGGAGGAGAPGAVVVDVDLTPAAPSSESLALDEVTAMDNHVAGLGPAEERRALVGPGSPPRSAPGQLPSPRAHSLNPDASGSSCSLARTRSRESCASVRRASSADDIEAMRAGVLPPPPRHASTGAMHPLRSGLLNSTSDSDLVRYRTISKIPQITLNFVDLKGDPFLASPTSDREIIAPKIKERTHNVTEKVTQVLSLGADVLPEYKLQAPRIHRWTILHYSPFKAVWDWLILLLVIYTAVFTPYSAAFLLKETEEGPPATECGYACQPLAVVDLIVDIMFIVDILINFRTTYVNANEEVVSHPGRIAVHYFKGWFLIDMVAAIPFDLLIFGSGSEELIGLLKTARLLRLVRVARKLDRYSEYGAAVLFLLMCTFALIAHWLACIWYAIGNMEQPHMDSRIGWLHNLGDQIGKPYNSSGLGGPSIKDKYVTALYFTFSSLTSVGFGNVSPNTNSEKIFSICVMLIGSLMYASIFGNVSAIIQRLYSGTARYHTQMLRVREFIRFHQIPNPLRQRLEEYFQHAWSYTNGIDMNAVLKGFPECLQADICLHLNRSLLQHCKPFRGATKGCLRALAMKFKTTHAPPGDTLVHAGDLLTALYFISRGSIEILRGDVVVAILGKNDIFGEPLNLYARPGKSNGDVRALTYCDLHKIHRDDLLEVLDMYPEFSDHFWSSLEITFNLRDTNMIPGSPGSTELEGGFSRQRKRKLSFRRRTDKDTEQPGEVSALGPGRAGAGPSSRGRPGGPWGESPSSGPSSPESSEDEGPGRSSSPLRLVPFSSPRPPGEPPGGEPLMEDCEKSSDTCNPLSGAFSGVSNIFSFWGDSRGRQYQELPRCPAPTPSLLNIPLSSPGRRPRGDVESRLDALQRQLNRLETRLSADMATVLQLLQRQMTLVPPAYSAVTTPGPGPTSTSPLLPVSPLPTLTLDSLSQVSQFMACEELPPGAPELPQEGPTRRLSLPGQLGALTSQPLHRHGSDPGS
row,SMILES,"hERG current change (%, negative = inhibition) at 10uM [%]"
1,COc1cc(/C=N/NC(=O)c2cc(C3CC3)[nH]n2)ccc1O,-12.7
2,OCC1(Cc2ccccc2)CCN(C2CCN(c3ccccc3F)CC2)CC1,-68.8
3,CSc1ccc(Cl)c(C(=O)N(C)CC(=O)Nc2ccc(N3CCOCC3)cc2)c1,-0.854
4,Cc1ccc(N2CCCn3c2cc(C)c(C#N)c3=O)cc1Cl,-22.8
5,CCO[C@H]1OC(C(=O)O)=C[C@@H](c2cn(C(C)=O)c3ccccc23)[C@@H]1CCCO,18.2
6,OCc1nc2ccccc2n1CC(O)COc1ccccc1 (stereo not drawn),6.25
7,CN(C)c1ccc(CNCC2CCCO2)cc1.Cl (stereo not drawn),10.5
8,CC(C)OCCCNC(=O)c1cc(Sc2ccc(F)cc2)nc2ccccc12,-5.77
9,CCOc1ccc(Cn2nnc(C(=O)NCc3ccc(OC)cc3)c2N)cc1,6.41
10,COc1ccc2c(c1)C(c1ccccc1)=NNC(c1ccco1)=N2,-15.7
11,Cc1ccccc1NC(=O)c1ccc([N+](=O)[O-])o1,11.5
12,CC(=O)OCc1c(C(F)(F)F)nn(C)c1SCc1ccc(Cl)cc1,8.19
13,O=c1c(Oc2ccccc2F)coc2cc(OCc3cnn(-c4ccccc4)c3)ccc12,-55
14,Cc1cc(C(=O)COC(=O)C(C)NC(N)=O)c(C)n1Cc1ccco1 (stereo not drawn),10.5
15,O=C(NC1CCN(Cc2ccccc2)CC1)C1CCN(c2nnc(-n3cccc3)s2)CC1,-59
16,CCN(CC)S(=O)(=O)c1ccc(S(=O)(=O)N2CCN(C(=O)c3ccco3)CC2)cc1,4.56
17,COc1ccccc1NC=C1C(=O)OC(C)(C)OC1=O,-24

row,SMILES,"hERG current change (%, negative = inhibition) at 10uM [%]"
1,COCC(=O)Nc1nc2n(n1)C(c1ccccc1Cl)CC(c1ccc(OC)cc1)N2 (stereo not drawn),-18.6
2,O=C(C1=C[C@H](c2ccc3c(c2)OCO3)C[C@H](OCCCCO)O1)N1CCN(Cc2ccccc2)CC1,-62.8
3,O=C(CCc1nnc(-c2ccc3c(c2)OCO3)o1)N1CCC(c2ccc(F)cc2)C1 (stereo not drawn),-56
4,Fc1ccccc1Nc1nc(NCc2ccco2)nc(N2CCOCC2)n1,-15.8
5,Cc1ccc(C2C(C#N)=C(N)OC3=C2C(=O)CC(C)(C)C3)s1 (stereo not drawn),-4.59
6,COc1ccc(NC(=O)c2cc3ccccc3o2)cc1OC,-3.22
7,Cc1cc(C)nc(SCCc2ccncc2)n1.Cl,9.82
8,CCCCn1c(CCNC(=O)c2cccs2)nc2ccccc21,-33.2
9,O=C(c1ccc(-n2c(SCc3cc(F)ccc3F)nc3ccccc3c2=O)cc1)N1CCOCC1,8.7
10,O=C(NCCC1=CCCCC1)C1CCCN(S(=O)(=O)c2ccc(F)cc2)C1 (stereo not drawn),19.6
11,COC(=O)c1[nH]c2ccc(Br)cc2c1NC(=O)CN1CCN(C2CCCCC2)CC1,-78.7
12,O=C(Cc1ccccc1)N[C@@H](Cc1ccccc1)C(=O)O,7.29
13,COC(=O)C1CCN(C(=O)c2ccccc2NC(C)=O)CC1,16.8
14,N#Cc1c(NC(=O)CSc2ncccn2)oc(-c2ccccc2)c1-c1ccccc1,25.2
15,CCC(C(=O)NC1CC1)n1nc(C)c2c(C)n(-c3ccccc3)nc2c1=O (stereo not drawn),8.02
16,COc1ccc(C(=O)NC2CC2)cc1OC1CCN(Cc2ccc(F)cc2)CC1,-81.8
